MazF activator: activators of E. coli MazEF toxin-antitoxin RNase; activation, % at 20 µM; FAM/BHQ RNA-DNA oligo cleavage fluorescence, 5 h; 350,000 compounds, 0.32% hits; P0AE70; in the data active = activation above about 50%
BoNT A protease: inhibitors of Botulinum neurotoxin A light chain protease | multiplex microsphere protease substrate cleavage, flow cytometry | inhibition, % at 10 µM | 360,000 compounds, 0.17% hits | AID 588499
Anthrax LF inh2: blocks Bacillus anthracis lethal factor protease. P15917. multiplex microsphere protease cleavage assay, LF. inhibition, % at 10 µM. 360,000 compounds, 0.12% hits. AID 588501
BoNT F protease: inhibitors of Botulinum neurotoxin F light chain protease; 360,000 compounds, 0.22% hits; Multiplex microsphere protease cleavage assay, flow cytometry; inhibition, % at 10 µM; AID 588497; in the data active = inhibition above about 35%, passing the limit was not always enough; inconclusive = no clear call, values can overlap the other calls
Autofluor counter: compound fluorescence in toxin protease inhibitor counterscreen. compound autofluorescence counterscreen, microsphere flow cytometry; hits give high values. fluorescence intensity (no concentration beside the values). 360,000 compounds, 3.1% hits. AID 624483; in the data active = fluorescence intensity above about 16000; inconclusive = no clear call, values can overlap the other calls
Of the large screens only hits and unclear results are named; the others gave an inactive call. A selection: hits, their analogues and other compounds. The true share with any hit is near 3.7%. Cut-off read from the data, not from the text of the source, unless noted: active = inhibition above about 30%; inconclusive = no clear call, values can overlap the other calls; inactive = below that.

CNC(=O)NC1CCCCc2sccc21 (stereo unspecified)	Autofluor counter 16866
CC(C)c1nc2oc3ccccc3c(=O)c2c(=O)n1-c1ccccc1	Autofluor counter 17355
COC(=O)[C@@H](NC(=O)Nc1ccc(OC)cc1)C(C)C	none
O=C(Nc1cccnc1)Nc1ccc(F)c(Cl)c1	BoNT A protease inconclusive, Autofluor counter 23140
CCN1/C(=C\C(=S)Nc2ccccc2)Sc2ccccc21	BoNT A protease 39.1
CC(C)(C)c1nn(-c2ccccc2)c2[nH]c(=O)c(C=O)cc12	BoNT F protease inconclusive
CCOc1cc(C2c3c(n[nH]c3C)C(=O)N2c2ccc(C)cc2)ccc1O (stereo unspecified)	Autofluor counter 23172
CCOC(=O)C1=C(C)OC(=Cc2ccccc2)C1=O	none
O=C(NC1CCCCC1)C1(c2ccccc2)CC1(Cl)Cl (stereo unspecified)	none
CC1CCCN(C(=O)c2ccc3c(=O)n(Cc4ccc5c(c4)OCO5)c(=S)[nH]c3c2)C1 (stereo unspecified)	Autofluor counter 22529
CCN(CC)C(=O)Oc1ccccc1NC(C)=O	BoNT A protease inconclusive, Autofluor counter 20729
O=C(Nc1cc(C(=O)N2CCCC2)ccc1N1CCCC1)c1ccccc1F	none
O=c1ncn(-c2cccc(F)c2)c2ncccc12	BoNT A protease inconclusive, Autofluor counter 19821
COc1ccc(CONS(=O)(=O)c2ccc(NC(C)=O)cc2)cc1Cl	Autofluor counter 20406
Cc1ccc(CNC(=O)c2cc(C)nn2-c2ccccc2)cc1	none
CCc1c(C)nc(SCC(=O)Nc2c(C)n(C)n(-c3ccccc3)c2=O)[nH]c1=O	Autofluor counter 21804
CCCc1ccc(C(O)c2ncc(-c3ccccc3)[nH]2)cc1 (stereo unspecified)	none (no result: MazF activator)
COc1ccc(OCC(=O)NCc2ccc(Cl)cc2)cc1	none
CCOC(=O)C1=C(C)C(c2ccccc2)NC(=S)N1 (stereo unspecified)	Autofluor counter 18384
COC(=O)CN1C(=O)C(C)(C)Oc2ccc(C(=O)NC3CC3)cc21	BoNT A protease inconclusive, Autofluor counter 22838
Cn1cccc1/C=C1\SC(=O)N(c2ccc(O)cc2)C1=O	MazF activator 262
COc1ccc(NC(=O)c2cncc(Br)c2)c(S(=O)(=O)N2CCOCC2)c1	none
COc1ccc2c(C)cc(SCC(=O)Nc3cc(C(N)=O)cc(C(N)=O)c3)nc2c1	MazF activator 104.1, Autofluor counter inconclusive
CCn1c(CN2CCN(C(=O)c3ccco3)CC2)nc2c1c(=O)n(C)c(=O)n2C	BoNT A protease inconclusive, Autofluor counter 21356
C=CCOc1ccc(/C(CC)=N/O)c(OC)c1	BoNT A protease inconclusive, Autofluor counter 23301
CCCCC(c1nc2ccccc2[nH]1)n1c(-c2ccccc2)nc2cc(C)c(C)cc21 (stereo unspecified)	none (no result: MazF activator)
O=C(NCc1ccc(Cl)cc1)N1CCN(S(=O)(=O)c2ccccc2)CC1	none
CCOC(=O)N1CCN(C(=O)CSCC(=O)Nc2nc(-c3ccccc3)cs2)CC1	Autofluor counter 23127
O=C(Nc1ccccc1C(=O)O)c1ccc(NC(=O)c2ccc(Br)o2)cc1	Autofluor counter 23730
CC1=C(C(=O)N(C(C)C)C(C)C)CC(CC(=O)NCCCN(C)C)C(=O)N1CCCN1CCCC1=O (stereo unspecified)	none (no result: MazF activator)
CC(=O)Nc1nc(COc2ccc3ccccc3c2)cs1	Autofluor counter 23460
CCC1Oc2ccccc2N(CC(=O)NCCc2ccc(OC)c(OC)c2)C1=O (stereo unspecified)	none
Cc1cc(N2C(=O)C(O)=C(C(=O)c3ccc(C)o3)C2c2ccc([N+](=O)[O-])cc2)no1 (stereo unspecified)	none
CCn1c(SCc2cccc(C)c2)nnc1-c1ccccc1	BoNT A protease inconclusive, Autofluor counter 23697
CN1CCCC(OC(=O)c2ccc(C(C)(C)C)cc2)C1 (stereo unspecified)	none
CCn1c(=O)c(C(C)=O)nc2ccccc21	none
CC(=O)Nc1ccc(NC(=O)COC(=O)c2cc(S(=O)(=O)N(C)C)ccc2N2CCCC2)cc1	BoNT A protease inconclusive, Anthrax LF inh2 inconclusive, BoNT F protease inconclusive, Autofluor counter inconclusive
COc1ccc2nc(NC(=O)CCN3C(=O)c4ccccc4C3=O)sc2c1	BoNT A protease inconclusive, Autofluor counter 16754
O=C(Nc1ccc2c(c1)OCCO2)c1ccc(Br)c(S(=O)(=O)N2CCOCC2)c1	none
CC(C)c1ncc(CO)n1Cc1c(Cl)cccc1Cl	none
CCCCC1CCC(C(=O)N(CC(C)C)c2c(N)n(Cc3ccccc3)c(=O)[nH]c2=O)CC1 (stereo unspecified)	none (no result: BoNT A protease, Anthrax LF inh2, BoNT F protease, Autofluor counter)
CN(C)/C=c1\sc2c(C#N)cc(C(=O)c3ccc(Br)cc3)n2c1=O	MazF activator active
CC(C)(C)c1ccc(-c2nc3c(C#N)c(-c4ccc5c(c4)OCO5)ccn3n2)cc1	Autofluor counter 20531
Cc1occc1-c1nnc(SCC(=O)N2CCCCC2)o1	none
O=C1CC(N(Cc2ccc3c(c2)OCO3)C(=O)Nc2ccc(F)cc2)C(=O)N1c1ccccc1 (stereo unspecified)	BoNT A protease inconclusive, Autofluor counter 23094
O=C(O)c1ccc(NS(=O)(=O)c2ccc(Cl)cc2)cc1	Autofluor counter 21092
CC1CCCCN1C(=O)COC(=O)CSc1ccc(C(N)=O)cc1[N+](=O)[O-] (stereo unspecified)	none
CCOc1ccc(N2CC(C(=O)N3CCc4ccccc43)CC2=O)cc1 (stereo unspecified)	none
CCCNC(=O)c1onc(CSc2ccc(F)cc2)c1C(=O)NCC1CC1	none
O=S(=O)(NCC1CCCO1)c1ccc(Oc2ccccc2)cc1 (stereo unspecified)	Autofluor counter 21154
COc1cc2c(cc1OC)C1=CC(=O)C(=O)N1C(C)(C)C2	MazF activator 55
CCOC(=O)c1ccc2c(c1)N(CC(=O)N1CCCCC1)C(=O)C(C)(C)O2	none
C=COCCNC(=O)C1CC(=O)N(c2ccc(C)cc2)C1 (stereo unspecified)	Autofluor counter 24393
Cn1cccc1Cc1nnc(SCC(=O)NCc2ccccc2Cl)n1-c1ccc(F)cc1	none
Cc1ccc2[nH]c(=O)c(NC(N)=S)nc2c1	Autofluor counter 20753
COc1ccccc1NC(=O)CSCc1nc2ccccc2[nH]1	none
O=C(CNC(=O)c1ccco1)OCc1c(F)cccc1Cl	BoNT A protease inconclusive, Autofluor counter 20975
COC(C(=O)Nc1ccnn1C1CCN(C(=O)c2ccc(C)cc2)CC1)c1ccccc1 (stereo unspecified)	none
CN(C(=O)c1cc(S(=O)(=O)N2CCc3ccccc32)cn1C)C1CCCCC1	none
Cn1nnnc1SCc1ccc(C(=O)Nc2nccs2)cc1	Autofluor counter 24214
COc1cccc(Oc2c(C)oc3c(CN4CCCC4)c(O)ccc3c2=O)c1	none
COc1ccccc1NC(=O)C(C)OC(=O)C1CCN(S(=O)(=O)c2ccc(C)c(C)c2)CC1 (stereo unspecified)	Autofluor counter inconclusive
COc1cc(/C=C2/C(=O)c3cccc([N+](=O)[O-])c3C2=O)c(Br)cc1O	none
CCOc1ccc(Cc2nnc(SCC(N)=O)n2C)cc1	Autofluor counter 21499
CC(C(=O)NC1=NCCS1)N1C(=O)c2ccccc2C1=O (stereo unspecified)	Autofluor counter 23583
Cc1nnc2c(NCCc3ccccc3)nc3ccccc3n12	none
Nc1ccc(/C=C/c2ccc3ncccc3c2)cc1	none

Screening data from PubChem BioAssay.
